Hits are enriched below; roughly 6.7% of the tested compounds scored in any of these assays.
T cruzi growth-1 = inhibitors of T. cruzi proliferation. T. cruzi beta-gal in NIH3T3, GalScreen luminescence, 90 h. inhibition, % at 8.34 µM. 77,000 compounds, 5.9% hits;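 active means mean inhibition above about 93%, with at least 55% of replicates each passing it, limit read from the data, passing the limit was not always enough; inconclusive means only one of those two conditions holds; inactive means neither condition holds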
C diff growth = C. difficile growth inhibition; 86,000 compounds, 0.25% hits; Clostridium difficile clinical isolate growth, OD600, 24 h; active compounds read low; AID 1259249; growth activity, negative = inhibition, % at 16 µg/mL (by protocol);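 active means mean growth activity at or below -80% and every replicate also at or below -80%; inconclusive means mean at or below -80% but some replicate above -80%; inactive means mean growth activity above -80%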;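 further: 0% = DMSO wells and -100% = levofloxacin 16 µg/mL wells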
Pf Dd2 growth = blocks growth of Plasmodium falciparum Dd2 parasites | P. falciparum Dd2 growth, SYBR Green, 72 h; active compounds read low | activity change, % at 10 µM | 94,000 compounds, 2.3% hits | AID 1159554; in the data active means activity change below about -80%; inconclusive means no clear call, values can overlap the other calls
T cruzi growth-2 = Trypanosoma cruzi proliferation inhibition; shares compounds with T cruzi growth-1; T. cruzi beta-gal in NIH3T3, GalScreen luminescence, 90 h; inhibition, % at 8.35 µM; 5,600 compounds, 72% hits; AID 651739;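 active means mean replicate inhibition above about 95% and at least 55% of replicates individually reaching it, limit read from the data; inconclusive means only one of the two criteria is met; inactive means neither criterion is met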
T cruzi growth-3 = blocks T. cruzi growth in NIH3T3 host cells; shares compounds with T cruzi growth-1; T. cruzi beta-gal in NIH3T3, GalScreen luminescence, 90 h; inhibition, % at 2.09 µM; 5,600 compounds, 21% hits;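 active means mean inhibition above about 95%, with at least 55% of replicates also reaching it, limit read from the data; inconclusive means meets just one of the two conditions; inactive means meets neither condition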;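 further: plate controls were neutral control median for no effect and positive control median for full effect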
3T3 cytotox = kills mouse NIH/3T3 fibroblasts | shares compounds with T cruzi growth-1 | NIH/3T3 viability, CellTiter-Glo ATP luminescence, 90 h | cytotoxicity (signal decrease), % at 8.35 µM | 5,600 compounds, 14% hits | AID 651742;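 active means mean signal decrease across replicates above about 35% based on untreated-well scatter, with enough replicates individually passing, limit read from the data; inconclusive means no rule stated though some were filed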;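 further: 0% = median of neutral control wells and 100% = median of positive control wells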
3T3 cytotox 2 = NIH/3T3 (mouse) viability loss. shares compounds with T cruzi growth-1. NIH/3T3 viability, CellTiter-Glo ATP luminescence, 90 h. inhibition, % at 24.9 µM. 5,600 compounds, 56% hits;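 active means mean loss of cell viability signal at or above a set limit, and enough replicates individually reaching it; inconclusive means meets only the mean limit or only the replicate share; inactive means meets neither condition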;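 further: 0% = median of neutral control wells and 100% = median of positive control wells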
Active calls of the source: *; ? = inconclusive; . = no result shown.

SMILES	T cruzi growth-1	C diff growth	Pf Dd2 growth	T cruzi growth-2	T cruzi growth-3	3T3 cytotox	3T3 cytotox 2
O=C(Nc1cccc(F)c1)N[C@@H]1CC[C@@H](CCNS(=O)(=O)c2cccc(Cl)c2)O[C@@H]1CO	121*	.	-77	56	-9	-27	-5
C[C@@H]1CN([C@@H](C)CO)C(=O)c2cc(NS(=O)(=O)c3ccccc3)ccc2O[C@@H](C)CCCCO[C@H]1CN(C)Cc1ccccc1	.	1	-18	.	.	.	.
CCCNC(=O)[C@H]1[C@H](CO)[C@H]2Cn3c(ccc(C4=CCCC4)c3=O)[C@@H]1N2Cc1ccncc1	99*	-6	22	41	29	10	10
C[C@@H]1CN([C@@H](C)CO)C(=O)c2cc(NC(=O)NC3CCCCC3)ccc2O[C@@H]1CN(C)Cc1ccc(Cl)c(Cl)c1	?	5	20	97*	10	28	27
CN1[C@H](C(=O)NC2Cc3ccccc3C2)[C@@H](CO)[C@@H]2Cn3c(ccc(-c4cccnc4)c3=O)[C@@H]21	-17	-3	5	.	.	.	.
C[C@H]1CN([C@@H](C)CO)C(=O)c2cc(NC(=O)CCC(F)(F)F)ccc2O[C@@H]1CN(C)CC1CCCCC1	20	3	2	.	.	.	.
C[C@H](CO)N1C[C@H](C)[C@H](CN(C)S(C)(=O)=O)Oc2ccc(NC(=O)CCCN(C)C)cc2CC1=O	.	-2	34	.	.	.	.
C[C@H](CO)N1C[C@H](C)[C@H](CN(C)S(=O)(=O)c2ccc(Cl)cc2)OCCCC[C@H](C)Oc2ccc(NS(=O)(=O)c3ccccc3)cc2C1=O	?	-7	-56	99*	87	-4	-15
Cc1noc(C)c1S(=O)(=O)Nc1cccc2c1O[C@H](CN(C)Cc1ccc(-c3ccccc3)cc1)[C@H](C)CN([C@@H](C)CO)C2=O	100*	9	-14	91	61	14	11
C[C@H](CO)N1C[C@H](C)[C@@H](CN(C)S(=O)(=O)c2ccc(F)cc2)Oc2ccc(NS(=O)(=O)c3cn(C)cn3)cc2C1=O	87	.	8	.	.	.	.
Cc1cc(C(=O)Nc2ccc3c(c2)C(=O)N(C)[C@@H]2CC[C@H](CC(=O)NCc4ccc(-c5ccccc5)cc4)O[C@H]2CO3)no1	85	-19	.	.	.	.	.
CO[C@@H]1CN(C)C(=O)c2ccc(NC(=O)c3ccccc3)cc2OC[C@H](C)NC[C@@H]1C	.	.	25	.	.	.	.
C[C@@H]1CN([C@@H](C)CO)C(=O)c2cc(NC(=O)CCC(F)(F)F)ccc2O[C@@H](C)CCCCO[C@H]1CN(C)C(=O)C1CCCCC1	8	-5	-45	.	.	.	.
COc1ccc(CN(C)C[C@@H]2Oc3c(NC(=O)c4cc(C)nn4C)cccc3C(=O)N([C@@H](C)CO)C[C@H]2C)cc1	-18	-5	-18	.	.	.	.
CO[C@H]1CN(C)C(=O)c2cc(C#N)ccc2OC[C@@H]2O[C@H](CC[C@H]2OC)CCN(C)C(=O)[C@@H]1C	7	.	26	.	.	.	.
COc1ccccc1NC(=O)N1CCCCN2[C@H](CO)[C@@H](c3ccc(-c4ccccc4)cc3)[C@@H]2C1	107*	30	-55	108*	116*	24	105*
Cc1noc(C)c1S(=O)(=O)N(C)C[C@@H]1Oc2ccc(NS(C)(=O)=O)cc2CC(=O)N([C@H](C)CO)C[C@@H]1C	-27	-3	12	.	.	.	.
O=C(Nc1cccc(Cl)c1)N[C@H]1CC[C@@H](CCNC(=O)C2CCC2)O[C@@H]1CO	.	-2	7	.	.	.	.
C[C@@H]1CCCCO[C@H](CN(C)Cc2ccc(Cl)c(Cl)c2)[C@@H](C)CN([C@@H](C)CO)C(=O)c2cc(N(C)C)ccc2O1	106*	.	-79	100*	106*	15	106*
C[C@@H]1CCCCO[C@H](CN(C)C(=O)Nc2cccc3ccccc23)[C@H](C)CN([C@@H](C)CO)C(=O)c2cc(NS(=O)(=O)c3ccc(Cl)cc3)ccc2O1	99*	1	-57	104*	102*	-12	-3
N#Cc1cccc(-c2ccc3c(c2)[C@@H]2[C@@H](CCN2C(=O)c2ccncc2)[C@@H](CO)N3)c1	103*	-3	-61	97*	8	3	8
Cc1ccccc1S(=O)(=O)N1C[C@@H](O)COC[C@H]2O[C@H](CC(=O)N3CCN(C)CC3)CC[C@@H]21	63	-6	.	.	.	.	.
C[C@@H]1CCCCO[C@@H](CN(C)C(=O)Nc2cccc3ccccc23)[C@H](C)CN([C@@H](C)CO)C(=O)c2cc(NC(=O)Nc3cccc4ccccc34)ccc2O1	.	6	-12	.	.	.	.
C[C@H](CO)N1C[C@H](C)[C@H](CN(C)S(=O)(=O)c2ccccc2)Oc2ccc(NS(=O)(=O)c3ccccc3)cc2C1=O	-11	-8	-12	.	.	.	.
O=C(Nc1ccc2c(c1)OCO2)N[C@H]1CC[C@@H](CCNC(=O)C2CCCC2)O[C@@H]1CO	.	-3	6	.	.	.	.
SMILES	T cruzi growth-1	C diff growth	Pf Dd2 growth	T cruzi growth-2	T cruzi growth-3	3T3 cytotox	3T3 cytotox 2
Cc1ccc(S(=O)(=O)Nc2ccc3c(c2)C(=O)N([C@H](C)CO)C[C@@H](C)[C@H](CN(C)S(=O)(=O)c2cccs2)OCCCC[C@H](C)O3)cc1	.	-9	.	.	.	.	.
O=C(C[C@H]1CC[C@H]2[C@@H](COC[C@@H](O)CN2S(=O)(=O)c2cccc(Cl)c2)O1)NCCCN1CCOCC1	.	15	19	.	.	.	.
COc1ccccc1NC(=O)N1CCCCN2[C@H](C1)[C@H](c1ccc(-c3cccc(C)c3)cc1)[C@@H]2CO	92	29	-6	.	.	.	.
CO[C@H]1CN(C)C(=O)c2cc(NC(C)=O)ccc2OC[C@H](C)N(Cc2ccccn2)C[C@H]1C	25	-1	-9	.	.	.	.
CCN1[C@H](C(=O)N(C)C)[C@@H](CO)[C@@H]2Cn3c(ccc(/C=C/c4ccccc4)c3=O)[C@@H]21	14	13	-8	.	.	.	.
C[C@@H]1CCCCO[C@H](CN(C)C(=O)Nc2cccc3ccccc23)[C@H](C)CN([C@H](C)CO)C(=O)c2cc(NS(=O)(=O)c3ccccc3)ccc2O1	.	.	-79	.	.	.	.
CO[C@@H](CN(C)S(=O)(=O)c1cccc(Cl)c1)[C@@H](C)CN([C@@H](C)CO)S(=O)(=O)c1ccc(Cl)cc1	104*	.	-40	98*	59	?	67*
O=C(N[C@H]1CC[C@H](CCn2cc(C3(O)CCCC3)nn2)O[C@H]1CO)c1ccccc1F	17	.	-18	.	.	.	.
C[C@H](CO)N1C[C@H](C)[C@H](CN(C)C(=O)Nc2cccc3ccccc23)Oc2ncc(-c3cccc(C(F)(F)F)c3)cc2C1=O	107*	.	-75	100*	54	44*	104*

Compound activity as filed in PubChem.
